# According to ChEMBL document CHEMBL3988442, “University of Dundee, Small-Polar-MMV Screening Library” (2021):
# In all, about 48,000 compounds went through this assay and about 13,000 (27%) showed an effect of 50% or more. The list shows a part of the results.
# Test system: Wolbachia pipientis
# Assay: Anti-Wolbachia Cell-Based Screen
# Type: functional
# Design: scale not given: in the data most compounds retested in dose-response had high values
# Settings: 5 µM
row,SMILES,Percent Effect [%]
1,COCC(=O)NCc1cccc(Br)c1,-15.74
2,CS(=O)(=O)N1CCCC(C(=O)Nc2cnn(COCC(F)(F)F)c2)C1 (stereo not given),96.9
3,Cc1ncc2c(n1)CN(C(C(N)=O)c1ccccc1)CC2 (stereo not given),4.006
4,COc1ccc(CCNC(=O)N2CCCC(c3nncn3C)C2)cc1 (stereo not given),95.68
5,N#Cc1cccc(C(=O)N2CCc3c(COCC4CC4)cncc3C2)c1.O=C(O)C(F)(F)F,-0.2698
6,CN1CC2(CCN(Cc3cccc(C#N)c3)CC2)CC1=O,2.767
7,Cc1ccn(-c2ccccc2NCc2cscn2)n1,-9.752
8,CCn1cc2c(n1)C(COC)CN(c1ccc(C)nn1)C2.O=C(O)C(F)(F)F.O=C(O)C(F)(F)F (stereo not given),2.14
9,COCCn1ccnc1CN1CCc2[nH]cnc2C1c1cnn(C)c1C (stereo not given),99.98
10,COc1ccc(C(N)=O)cc1NCc1noc(-c2ccsc2)n1,0.901
11,O=C(c1cnc(COc2ccccc2)nc1O)N1CCOCC1,1.405
12,O=C(Cc1ccc(-c2ccccc2)cc1)N1CCOCC(O)C1 (stereo not given),-43.76
13,CN(C)CCn1c(=O)oc2ccc(NC(=O)c3cc(Cl)c[nH]3)cc21,-2.174
14,CCOc1ccc(NS(=O)(=O)c2cc(C)c(C(=O)O)s2)cc1F,-1.908
15,CC(C)C(=O)NC1COC2(CCN(C(=O)c3cccnc3)CC2)C1 (stereo not given),16.59
16,CCn1nc(C)cc1C(=O)OCCNC(=O)c1ccccc1,-11.83
17,CSCCC(C)NC(=O)N(C)Cc1cc(Cl)cn1C (stereo not given),-13.17
18,Cc1cccc(C(=O)N(C)C2CCN(c3ccccn3)CC2)c1C,141.7
19,N#Cc1ccccc1C(=O)N1C[C@@H](CN2CCOCC2)[C@@H](CO)C1,-6.039
20,CN1[C@@H](CCC(=O)NCc2ccc(F)cc2)CNC(=O)[C@H]2NCC[C@H]21,3.15
21,Cc1cc(C(=O)Nc2ccn(CCCN3CCCC3)n2)no1,96.67
22,Cc1cc(NC(=O)CN2CCN(c3nccs3)C(C)C2)no1 (stereo not given),110.3

row,SMILES,Percent Effect [%]
1,Nc1nccc(-c2cccc3ccnn23)n1,-5.19
2,Cc1nsc(NC(=O)N2CCN(Cc3ccc(F)cc3)C(=O)C2)n1,3.543
3,O=C(Cc1ccc2c(c1)CCO2)Nc1ccc(-n2cncn2)nc1,-5.052
4,COCC1CC2(CCN(C(=O)c3cncc(C)c3)CC2)CO1.O=C(O)C(F)(F)F (stereo not given),8.897
5,CCOCCCNC(=O)C1(C)CCC(=O)N1c1ccccc1OC (stereo not given),128.9
6,CCn1cc(Br)c(C(=O)NCc2cccnc2)n1,4.447
7,COc1ccc(OC)c(NC(=O)NCC(O)c2ccc(F)c(F)c2)c1 (stereo not given),19.22
8,Cc1nc2c(c(N3CCCC(CO)C3)n1)CCN(Cc1ccco1)CC2 (stereo not given),-5.863
9,CC(C)N(C)S(=O)(=O)N1CCCC1CC(=O)c1cccs1 (stereo not given),9.795
10,Cc1cc(C(=O)N(C)CC(F)(F)C(F)(F)F)ccc1-n1cncn1,-4.765
11,CC(=O)NCc1nnc2n1CCN(c1nc(C)nc3sccc13)CC2,-5.354
12,Cc1ccc(=O)n(Cc2csc(N(C)C3CC3)n2)n1,2.512
13,CCc1nc(C2CCCN2Cc2nnc(CC)o2)no1 (stereo not given),-8.839
14,CCCOCC(=O)Nc1ncc(I)cc1C,-6.497
15,Cc1ccccc1C(C)NC(=O)CN1CCN(Cc2ccc(Cl)s2)CC1 (stereo not given),-0.8834
16,CCOCC1CN(S(=O)(=O)N(C)C)Cc2cnn(CC3CC3)c21.O=C(O)C(F)(F)F (stereo not given),-12.89
17,COCC1CN(S(=O)(=O)C2CC2)Cc2ncn(CC3CC3)c21 (stereo not given),93.96
18,COc1ccc(CNC(=O)c2ccc(=O)n(C)c2)cc1C,-12.06
19,Cc1cc(C)n(C(=O)c2cn(C)nc2S(=O)(=O)N2CCSCC2)n1,-0.316
20,Cc1cc(NC(=O)C(C)N2CCN(c3nc(C)ns3)CC2)on1 (stereo not given),15.5
21,Cc1cnn(CC2CN(Cc3nc(C)c(C)o3)CCO2)c1 (stereo not given),94.42
22,COc1ccc(OC)c(CNCc2ccnc(N3CCOCC3)c2)c1,119.2

row,SMILES,Percent Effect [%]
1,CCOCCn1c(=O)[nH]c2cc(C(=O)N(C)Cc3nc(C)c[nH]3)ccc21,-5.58
2,Cn1ccnc1-c1cn(CCCc2nnc(N)s2)nn1,101
3,Cc1nnc(NC(=O)NCc2ccc(OC(C)C)nc2)s1,85.37
4,CNC(=O)CN1CCOCC2(C1)CN(Cc1csnn1)CCO2 (stereo not given),-63.88
5,CCN1C[C@H]2C3(CCN(S(C)(=O)=O)CC3)CC[C@@]2(C(=O)N(C)C)C1.O=C(O)C(F)(F)F,-24.55
6,O=C1CCC2(CCCN(CCn3cc(Cl)cn3)C2)CN1C1CCCC1 (stereo not given),113
7,CC(=O)N1CCN(C(=O)Nc2ccccc2)CC2(CC(=O)N(C)C2)C1 (stereo not given),-20.73
8,Cc1ccsc1CCNC(C)C(=O)NC1CCCC1 (stereo not given),3.624
9,CCOc1cncc(N(C)CC(=O)NC)n1,3.632
10,CN(Cc1cncnc1)[C@@H]1CN(C(=O)C2CC2)[C@@H]2CCCO[C@H]12.O=C(O)C(F)(F)F,103.9
11,CC(CCc1ccccc1)NC(=O)CN1CCOCC1 (stereo not given),-21.53
12,CC(C)Oc1ccc(C(=O)NCc2ccnc(N3CCCC3)c2)cn1,1.854
13,O=C(NCCc1ccccc1)C1CCC(Cn2cnnn2)CC1 (stereo not given),3.007
14,NC(=O)NC(=O)CCn1ccc(-c2ccsc2)n1,-12.21
15,CNC(=O)[C@H]1C[C@H]2OCC[C@H]2N(Cc2ccc(C)o2)C1.O=C(O)C(F)(F)F,-19.44
16,Cc1cc(O)cc(=O)n1CCCC(=O)Nc1n[nH]c2cc(Br)ccc12,109.7
17,CCN(Cc1ccc(F)c(F)c1)Cc1nc2c(cnn2C)c(=O)[nH]1,128.6
18,Cc1noc(C)c1CCC(=O)N1CCCC(n2cccn2)C1 (stereo not given),112.2
19,NC(=O)C(NC1CCN(Cc2ccc(F)cc2)CC1)c1ccccc1 (stereo not given),12
20,Cc1ccc(-c2csc3c(=O)[nH]c(N4CCCC(C(=O)O)C4)nc23)cc1 (stereo not given),13.24
21,CC(C)Cc1noc(CN2CCOCC2)n1,-2.166
